In PubChem BioAssay (NCI) one finds growth data, which are given here for 38 compounds.

Compounds without any hit were thinned out: in the full panel of roughly 83,000, 20% have a hit.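 96-well plates, one dose, 48 hours. Percent growth reported; active if below 10.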 Calls of active or inactive are those of the source.

In the first assay the test system is NCI-H322M lung. Nature of the assay: NCI-60 one-dose screen, 48 h (100 = growth as untreated, 0 = no growth, -100 = all killed). The following applies: 10 µM unless noted.
Consider `O=C(C=P(c1ccccc1)(c1ccccc1)c1ccccc1)CCl`, for which the growth is 10.3% (inactive).
As for `CS(=O)(=O)Nc1cc(-c2cc3ncc(C#N)c(Nc4ccc(Oc5ccccc5)c(Cl)c4)c3s2)cnc1Cl`, the growth was 26.9% (inactive).
Same read-out and setting: the result for `O=C(c1ccccc1)N(CCCCl)C(=O)N(CCCCl)C(=O)c1ccccc1` reads 92.9% (inactive); that for `CCCCn1c(-c2ccc(F)cc2)nc2cc(OC)c(OC)cc2c1=O`, 78% (inactive).
Take `Oc1c(-c2cc(C(F)(F)F)[nH]n2)cc(Cl)c(OCc2ccc(Cl)cc2)c1-c1ccc(Cl)c(C(F)(F)F)c1`: the growth is 8.73% (active).
Still for that read-out and setting: the result for `Cc1ccccc1N1C(c2ccccc2)=NNC12C=CC(=O)c1c(O)cccc12` (stereo unspecified) reads 99.1% (inactive); that for `O=C(C(=O)c1cccnc1)c1cccnc1`, 117% (inactive).
Regarding `COc1c(B(O)O)cccc1-c1nc2ccc3[nH]ncc3c2c2c1CCCC2`, the growth was 16% (inactive).
Same read-out and setting: the result for `COC(=O)c1cc2oc(/C=N/NC(=O)c3cc4oc(-c5cccc(C(F)(F)F)c5)cc4[nH]3)cc2n1Cc1ccccc1` reads 88% (inactive).
The same measure, in the same setting: the result for `Fc1ccc(-c2nnc(N3CCOCC3)c3ccccc23)cc1` reads 94.2% (inactive).
For the compound `COc1cc(C)c2c(=O)c3c(oc2c1)C(=O)c1c(O)c(OC)cc(O)c1C3=O`, the growth was 14.2% (inactive).
Regarding `COc1ccc(C2=CC(c3ccc(OC)cc3Br)N3C=CSC3=N2)cc1` (stereo unspecified), the growth was 72.8% (inactive).
With `CC1=C(C(=O)Nc2ccc(F)cc2)C(c2ccc(Cl)cc2)C2=C(CC(C)(C)CC2=O)N1` (stereo unspecified), the growth is 102% (inactive).
Still for that read-out and setting: the result for `Cc1ccc(NC(=O)c2nc(S(C)=O)oc2-c2ccc(F)cc2)cc1Nc1nccc(-c2cccnc2)n1` (stereo unspecified) reads 103% (inactive); that for `COc1ccc(C(=O)c2c(N)nc3n2CCCC3)cc1OC`, 96.2% (inactive); that for `CC1CN(CCCOC(=O)Nc2ccc(Cl)cc2)CCN1C(C)(C)C` (stereo unspecified), 96.5% (inactive).
Turning to `CCN(CC)c1ccc2nc3c4ccccc4c(=O)cc-3n(-c3ccccc3)c2c1`, the growth was -23.5% (active).
Consider `C=CCOc1c(Br)cc(Br)cc1Br`, for which the growth is 45% (inactive).
With `Brc1ccccc1Cn1c(-c2cncs2)nc2ccccc21`, the growth is 86.6% (inactive).
Regarding `CCN(CC)CCCNc1cccc2c(C)cc(OC)nc12`, the growth was 93.6% (inactive).
Still for that read-out and setting: the result for `O=C(NO)c1ccc(NCc2csc3ccccc23)cc1` reads 85.7% (inactive); that for `CCNS(=O)(=O)c1ccc(C)cc1`, 102% (inactive).
As for `CC(=O)[C@@]1(O)[C@H](C)C[C@H]2[C@@H]3C=C(C)C4=Cc5c(cnn5-c5ccccc5)C[C@]4(C)[C@H]3[C@@H](O)C[C@@]21C`, the growth is 75.9% (inactive).
On the same count and under the same terms, the result for `O=C1OC(c2ccc(-c3ccccc3)cc2)=C/C1=C/c1c(Cl)cccc1Cl` reads 85.7% (inactive).
As for `COc1ccc(-c2nc(-c3ccccc3OCc3ccccc3OC)nc(C)c2C(C)=O)cc1`, the growth is 94.7% (inactive).
With `COc1ccc(C2CC(c3cccc(Nc4ccnc5cc(Cl)ccc45)c3)=NN2c2ccccc2)cc1` (stereo unspecified), the growth was 75% (inactive).
Take `Cc1cc(C)c2c(NC(=O)Nc3ccc(Cl)c(Cl)c3)n[nH]c2n1`: the growth was 91.3% (inactive).
On the same count and under the same terms, the result for `COc1ccc(/C(=C\c2ccc3c(c2)OCO3)C(=O)Nc2nc3ccc(F)cc3s2)cc1OC` reads 87.3% (inactive).
On the same count and under the same terms, the result for `Cc1[nH]n(C(=O)c2ccncc2)c(=O)c1N=Nc1ccc(O)c(C(=O)O)c1` reads 91.3% (inactive); that for `Cc1cc(NC(=O)C2c3ccccc3C(=O)N(CC(C)C)C2c2cccs2)no1` (stereo unspecified), 107% (inactive); that for `CC(C)N=C1CCCC1C(=S)SSC(=S)C1CCCC1=NC(C)C` (stereo unspecified), 86.7% (inactive).
Same read-out and setting: the result for `COCCCNCC(=O)Nc1c(C)cccc1C` reads 139% (inactive); that for `Clc1ccc(Nc2ncnc3c2sc2ncccc23)cc1`, 45.9% (inactive).
On to `CNC(=O)c1cc(Oc2ccc(NC(=O)c3nc(S(C)(=O)=O)sc3-c3ccc(F)cc3)cc2)ccn1`, for which the growth was 28.2% (inactive).
Regarding `O=C(/C=C/c1ccccc1)C(Br)C(Br)c1ccccc1` (stereo unspecified), the growth is 100% (inactive).
Same read-out and setting: the result for `C#CC[C@@H]1C[C@]2(C)[C@H]3CC[C@@H]4[C@H]5C(C(=C)C)CC[C@]5(C(=O)NCCN(CCN)CCN)CC[C@@]4(C)[C@]3(C)CC[C@H]2C(C)(C)[C@H]1OC(C)=O` (stereo partly specified) reads 71.4% (inactive).
On to `[Ag].[Ag].[NH-]S(=O)(=O)c1ccc(N=Nc2cc(N=Nc3ccc(S([NH-])(=O)=O)cc3)c3c(NC(=O)C(Cl)Cl)cccc3c2OC(=O)C(Cl)Cl)cc1.[c-]1nccs1.[c-]1nccs1`, for which the growth was 97.2% (inactive).
The same measure, in the same setting: the result for `Oc1ccc(-c2cnc(-c3ccccc3)[nH]2)c(O)c1` reads 94.9% (inactive).

In the next assay the test system is HOP-62 NSCLC. The description is as above. The conditions noted are these: 10 µM unless noted.
As for `O=C(C=P(c1ccccc1)(c1ccccc1)c1ccccc1)CCl`, the growth is 13.9% (inactive).
The same measure, in the same setting: the result for `CS(=O)(=O)Nc1cc(-c2cc3ncc(C#N)c(Nc4ccc(Oc5ccccc5)c(Cl)c4)c3s2)cnc1Cl` reads 54.8% (inactive); that for `O=C(c1ccccc1)N(CCCCl)C(=O)N(CCCCl)C(=O)c1ccccc1`, 86.7% (inactive); that for `CCCCn1c(-c2ccc(F)cc2)nc2cc(OC)c(OC)cc2c1=O`, -11.2% (active).
Still for that read-out and setting: the result for `Oc1c(-c2cc(C(F)(F)F)[nH]n2)cc(Cl)c(OCc2ccc(Cl)cc2)c1-c1ccc(Cl)c(C(F)(F)F)c1` reads -20.9% (active); that for `Cc1ccccc1N1C(c2ccccc2)=NNC12C=CC(=O)c1c(O)cccc12` (stereo unspecified), 31.1% (inactive).
The same measure, in the same setting: the result for `O=C(C(=O)c1cccnc1)c1cccnc1` reads 98.4% (inactive); that for `COc1c(B(O)O)cccc1-c1nc2ccc3[nH]ncc3c2c2c1CCCC2`, 7.22% (active).
Regarding `COC(=O)c1cc2oc(/C=N/NC(=O)c3cc4oc(-c5cccc(C(F)(F)F)c5)cc4[nH]3)cc2n1Cc1ccccc1`, the growth is -2.75% (active).
Consider `Fc1ccc(-c2nnc(N3CCOCC3)c3ccccc23)cc1`, for which the growth is 97.1% (inactive).
Still for that read-out and setting: the result for `COc1cc(C)c2c(=O)c3c(oc2c1)C(=O)c1c(O)c(OC)cc(O)c1C3=O` reads 25.7% (inactive).
Same read-out and setting: the result for `COc1ccc(C2=CC(c3ccc(OC)cc3Br)N3C=CSC3=N2)cc1` (stereo unspecified) reads 75.6% (inactive).
The same measure, in the same setting: the result for `CC1=C(C(=O)Nc2ccc(F)cc2)C(c2ccc(Cl)cc2)C2=C(CC(C)(C)CC2=O)N1` (stereo unspecified) reads 97.2% (inactive); that for `Cc1ccc(NC(=O)c2nc(S(C)=O)oc2-c2ccc(F)cc2)cc1Nc1nccc(-c2cccnc2)n1` (stereo unspecified), 58.2% (inactive).
For `COc1ccc(C(=O)c2c(N)nc3n2CCCC3)cc1OC`, the growth was 102% (inactive).
On the same count and under the same terms, the result for `CC1CN(CCCOC(=O)Nc2ccc(Cl)cc2)CCN1C(C)(C)C` (stereo unspecified) reads 112% (inactive); that for `CCN(CC)c1ccc2nc3c4ccccc4c(=O)cc-3n(-c3ccccc3)c2c1`, 9.84% (active).
The same measure, in the same setting: the result for `C=CCOc1c(Br)cc(Br)cc1Br` reads 58.6% (inactive); that for `Brc1ccccc1Cn1c(-c2cncs2)nc2ccccc21`, 76% (inactive); that for `CCN(CC)CCCNc1cccc2c(C)cc(OC)nc12`, 98.8% (inactive).
The same measure, in the same setting: the result for `O=C(NO)c1ccc(NCc2csc3ccccc23)cc1` reads 65.3% (inactive); that for `CCNS(=O)(=O)c1ccc(C)cc1`, 100% (inactive); that for `CC(=O)[C@@]1(O)[C@H](C)C[C@H]2[C@@H]3C=C(C)C4=Cc5c(cnn5-c5ccccc5)C[C@]4(C)[C@H]3[C@@H](O)C[C@@]21C`, 34.8% (inactive).
Turning to `O=C1OC(c2ccc(-c3ccccc3)cc2)=C/C1=C/c1c(Cl)cccc1Cl`, the growth was 76% (inactive).
Same read-out and setting: the result for `COc1ccc(-c2nc(-c3ccccc3OCc3ccccc3OC)nc(C)c2C(C)=O)cc1` reads 91.5% (inactive).
Turning to `COc1ccc(C2CC(c3cccc(Nc4ccnc5cc(Cl)ccc45)c3)=NN2c2ccccc2)cc1` (stereo unspecified), the growth was 60% (inactive).
Take `Cc1cc(C)c2c(NC(=O)Nc3ccc(Cl)c(Cl)c3)n[nH]c2n1`: the growth is 105% (inactive).
On the same count and under the same terms, the result for `COc1ccc(/C(=C\c2ccc3c(c2)OCO3)C(=O)Nc2nc3ccc(F)cc3s2)cc1OC` reads 92.8% (inactive); that for `Cc1[nH]n(C(=O)c2ccncc2)c(=O)c1N=Nc1ccc(O)c(C(=O)O)c1`, -3.17% (active).
Same read-out and setting: the result for `Cc1cc(NC(=O)C2c3ccccc3C(=O)N(CC(C)C)C2c2cccs2)no1` (stereo unspecified) reads 43.8% (inactive); that for `CC(C)N=C1CCCC1C(=S)SSC(=S)C1CCCC1=NC(C)C` (stereo unspecified), 24.5% (inactive).
On the same count and under the same terms, the result for `COCCCNCC(=O)Nc1c(C)cccc1C` reads 107% (inactive); that for `Clc1ccc(Nc2ncnc3c2sc2ncccc23)cc1`, 15.7% (inactive); that for `CNC(=O)c1cc(Oc2ccc(NC(=O)c3nc(S(C)(=O)=O)sc3-c3ccc(F)cc3)cc2)ccn1`, 94.9% (inactive).
As for `O=C(/C=C/c1ccccc1)C(Br)C(Br)c1ccccc1` (stereo unspecified), the growth was 12.5% (inactive).
For `C#CC[C@@H]1C[C@]2(C)[C@H]3CC[C@@H]4[C@H]5C(C(=C)C)CC[C@]5(C(=O)NCCN(CCN)CCN)CC[C@@]4(C)[C@]3(C)CC[C@H]2C(C)(C)[C@H]1OC(C)=O` (stereo partly specified), the growth was 83.3% (inactive).
With `[Ag].[Ag].[NH-]S(=O)(=O)c1ccc(N=Nc2cc(N=Nc3ccc(S([NH-])(=O)=O)cc3)c3c(NC(=O)C(Cl)Cl)cccc3c2OC(=O)C(Cl)Cl)cc1.[c-]1nccs1.[c-]1nccs1`, the growth is 78.9% (inactive).
For the compound `Oc1ccc(-c2cnc(-c3ccccc3)[nH]2)c(O)c1`, the growth is -12.1% (active).
